# Activity calls are given as the source filed them. Unless noted, how the calls were made is not given here.
# How the values were obtained:
# [1] = A549 cell viability effects, profiling panel, calcein-AM fluorescence, 48 h, basal (AID 1162); conditions: higher = more signal; further: test concentration not given here
# [2] = adipocyte viability effects, profiling panel, cell-based, 3T3-L1 adipocytes, calcein-AM fluorescence, 48 h, basal (AID 1163); conditions: 3T3-L1 adipocytes viability, higher = more signal; further: test concentration not given here
# [3] = HepG2 cell viability effects, profiling panel, calcein-AM fluorescence, 48 h, basal (AID 1164); conditions: higher = more signal; further: test concentration not given here
# [4] = MM1S cell viability effects, profiling panel, calcein-AM fluorescence, 48 h, basal (AID 1165); conditions: higher = more signal;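 further: viability of MM1S multiple myeloma cells under basal unstimulated conditions; test concentration not given here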
# [5] = basal RPMI8226 viability, no added stimulus, profiling panel, cell-based, calcein-AM fluorescence, 48 h, PK04 Diversity Set (AID 1166); conditions: RPMI8226 myeloma viability, higher = more signal;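 further: cells grown under basal conditions without added stimulus; test concentration not given here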
# [6] = basal HepG2 mitochondrial membrane potential changes, profiling panel, cell-based, JC-1 fluorescence, 24 h, 100 nL compound (AID 1167); conditions: higher = more signal; further: test concentration not given here
# [7] = basal 3T3-L1 adipocyte mitochondrial potential changes, profiling panel, cell-based, JC-1 fluorescence, 3T3-L1 adipocytes, 24 h, 100 nL compound (AID 1168); conditions: JC-1 mitochondrial fluorescence, higher = more signal, called active from +8 up or from −8 down; further: test concentration not given here
# [8] = basal RPMI8226 mitochondrial membrane potential changes, profiling panel, cell-based, JC-1 fluorescence, 24 h, 100 nL compound (AID 1169); conditions: RPMI8226 myeloma, JC-1 mitochondrial potential fluorescence, higher = more signal; further: test concentration not given here
# [9] = basal MM1S mitochondrial membrane potential changes, profiling panel, cell-based, JC-1 fluorescence, 24 h, 100 nL compound (AID 1170); conditions: higher = more signal; further: test concentration not given here
# [10] = A549 lung cancer cell viability effects, profiling panel, resazurin fluorescence, 24 h, PK04 Diversity Set (AID 1171); conditions: higher = more signal, called active from +8 up or from −8 down; further: test concentration not given here
# [11] = HepG2 liver cancer cell viability effects, profiling panel, resazurin fluorescence, 24 h, PK04 Diversity Set (AID 1172); conditions: higher = more signal; further: test concentration not given here
# [12] = basal S. cerevisiae growth modulation, no modifier, primary screen, OD600, strain BY4716, 24 h, basal condition (AID 1173); conditions: OD600, 24 h, higher = more signal, called active from +8 up or from −8 down
# [13] = MM1S myeloma cell viability, profiling panel, resazurin fluorescence, basal, 24 h, PK04 Diversity Set (AID 1174); conditions: higher = more signal, called active from +8 up or from −8 down;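 further: MM1S multiple myeloma cell line; test concentration not given here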
# [14] = biological target: Dihydroorotate dehydrogenase (quinone), mitochondrial (Plasmodium falciparum (isolate 3D7)) (UniProt Q08210); test: PfDHODH enzyme inhibitors, primary screen, biochemical, C-terminal His tag, absorbance 600 nm (AID 1175); conditions: DCIP absorbance 600 nm, higher = more signal, called active from +8 up or from −8 down;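 further: recombinant parasite enzyme with a five histidine tag at its C terminus; test concentration not given here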
# [15] = P. aeruginosa biofilm formation inhibitors, primary screen, strain PAO1, LB-PBS medium, absorbance 600 nm (AID 1176); further: test concentration not given here; conditions: P. aeruginosa PAO1 growth/biofilm, A600, 12 h; higher = more signal
# [16] = S. cerevisiae RM11-1a growth modifiers, primary screen, strain RM11-1a, OD600, basal, 24 h (AID 1177); conditions: OD600, 24 h, higher = more signal, called active from +8 up or from −8 down;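 further: cultures grown under basal conditions with no added stressor; test concentration not given here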
# [17] = E. coli acrAB mutant growth effects, primary screen, E. coli filamentation inducers, strain DRC39, OD650, 24 h (AID 1178); conditions: higher = more signal, called active from +8 up or from −8 down;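 further: growth measured as culture turbidity by optical density at 650 nm; test concentration not given here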
# [18] = E. coli acrAB mutant growth effects, primary screen, E. coli filamentation inducers, strain DRC39, OD650, 48 h (AID 1179);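 further: screen aims at cell division blockers that make cells filament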; conditions: E. coli DRC39 delta-acrAB growth, higher = more signal, called active from +8 up or from −8 down
# [19] = RPMI8226 myeloma cell viability, profiling panel, resazurin fluorescence, basal, 24 h, PK04 Diversity Set (AID 1180); conditions: higher = more signal;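 further: RPMI8826 multiple myeloma cell line at 5000 cells per well; test concentration not given here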
# [20] = biological target: E3 ubiquitin-protein ligase XIAP (Homo sapiens) (UniProt P98170); test: XIAP binders, primary screen, biophysical, small-molecule microarray, fluorescence 635 nm (AID 1181); conditions: small-molecule microarray binding, higher = more signal;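 further: score merges 667 nm emission and signal to noise over triplicate slides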
# Sequence of E3 ubiquitin-protein ligase XIAP (Homo sapiens) (P98170 whole entry, looked up): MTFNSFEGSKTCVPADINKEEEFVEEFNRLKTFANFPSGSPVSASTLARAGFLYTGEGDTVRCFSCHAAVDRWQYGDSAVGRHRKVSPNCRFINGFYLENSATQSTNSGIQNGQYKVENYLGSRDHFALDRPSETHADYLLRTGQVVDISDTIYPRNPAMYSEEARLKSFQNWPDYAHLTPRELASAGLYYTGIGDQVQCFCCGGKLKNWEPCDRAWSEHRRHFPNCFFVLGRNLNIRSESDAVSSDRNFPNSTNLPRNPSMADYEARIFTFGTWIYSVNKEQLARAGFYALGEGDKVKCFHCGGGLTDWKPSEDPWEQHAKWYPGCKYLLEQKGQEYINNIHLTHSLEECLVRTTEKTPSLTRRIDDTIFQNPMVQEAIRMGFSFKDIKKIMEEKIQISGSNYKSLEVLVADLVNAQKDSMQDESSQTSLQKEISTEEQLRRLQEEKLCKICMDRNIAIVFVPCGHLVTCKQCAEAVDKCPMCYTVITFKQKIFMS
# Sequence of Dihydroorotate dehydrogenase (quinone), mitochondrial (Plasmodium falciparum (isolate 3D7)) (Q08210 whole entry, looked up): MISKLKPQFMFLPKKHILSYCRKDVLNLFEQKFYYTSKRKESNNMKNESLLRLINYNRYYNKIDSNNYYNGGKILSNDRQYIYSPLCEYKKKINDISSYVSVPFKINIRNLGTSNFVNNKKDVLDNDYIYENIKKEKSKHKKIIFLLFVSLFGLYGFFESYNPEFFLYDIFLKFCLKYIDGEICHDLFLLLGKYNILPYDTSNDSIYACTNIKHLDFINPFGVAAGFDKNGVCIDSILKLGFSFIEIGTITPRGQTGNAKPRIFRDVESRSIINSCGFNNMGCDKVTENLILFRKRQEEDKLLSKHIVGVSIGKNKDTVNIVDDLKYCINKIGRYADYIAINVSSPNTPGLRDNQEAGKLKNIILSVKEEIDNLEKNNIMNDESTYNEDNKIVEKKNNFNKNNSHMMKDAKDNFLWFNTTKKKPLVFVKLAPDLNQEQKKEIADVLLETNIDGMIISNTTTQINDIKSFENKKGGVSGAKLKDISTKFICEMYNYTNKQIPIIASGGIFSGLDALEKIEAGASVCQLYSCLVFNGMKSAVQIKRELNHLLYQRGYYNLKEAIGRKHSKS
Structure (SMILES),z-score [1],z-score [2],z-score [3],z-score [4],z-score [5],z-score [6],z-score [7],z-score [8],z-score [9],z-score [10],z-score [11],z-score [12],z-score [13],composite z-score [14],z-score [15],z-score [16],z-score [17],z-score [18],z-score [19],composite z-score [20]
CO[C@H]1O[C@H](CO)[C@@H](OC(=O)Nc2ccc(Oc3ccccc3)cc2)[C@H](OC(=O)Nc2ccccc2-c2ccccc2)[C@@H]1OC(=O)Nc1ccccc1-c1ccccc1,-0.0685,0.0358,-0.61,-0.443,-0.612,0.319,2.46 (inactive),-1.13,0.267,-0.41 (inactive),0.776,1.01 (inactive),-0.648 (inactive),0.308 (inactive),0.18 (inactive),2.58 (inactive),-0.325 (inactive),-0.0232 (inactive),-0.296,-0.117
CC=CC(O)C1C=CC2C(=O)N(c3ccccc3)C(=O)C2N1Nc1ccc([N+](=O)[O-])cc1 (stereo not given),-0.972,-1.3,0.196,0.459,0.471,-0.653,0.207 (inactive),0.592,-1.01,-0.0977 (inactive),-0.0211,0.0621 (inactive),-0.156 (inactive),-0.213 (inactive),0.71 (inactive),-0.372 (inactive),-1.19 (inactive),-0.279 (inactive),0.0388,-0.0807
CC(C)C(=C=CC[C@H](O)c1ccc(OCCO)cc1)C[C@H](O)c1cc(Cl)cc(Cl)c1O,0.648,0.831,-0.627,-3.41,-3.74,-1.77,-0.132 (inactive),-0.124,-0.66,0.885 (inactive),0.918,-5.12 (inactive),-1.31 (inactive),-2.84 (inactive),-0.21 (inactive),-0.2 (inactive),1.14 (inactive),0.476 (inactive),-0.576,0.0338
Cc1c(NC(=O)/C(C#N)=C/C=C/c2ccc(N(C)C)cc2)c(=O)n(-c2ccccc2)n1C,0.284,0.257,0.175,0.232,0.285,-0.545,2.26 (inactive),-0.665,1.64,0.765 (inactive),0.29,-0.312 (inactive),0.514 (inactive),-0.186 (inactive),-0.103 (inactive),-0.246 (inactive),1.78 (inactive),-0.202 (inactive),1.08,0.0899
COC(=O)[C@]1(CCS(=O)(=O)c2ccccc2)N=C(c2ccc(OCCCO)cc2)O[C@@H]1c1ccccc1CN=[N+]=[N-],-2.82,0.65,-2.94,-3.4,-3.15,-1.05,-1.02 (inactive),-1.08,-1.88,-4.11 (inactive),-1.71,1.69 (inactive),-4.25 (inactive),1.09 (inactive),1.32 (inactive),1.91 (inactive),0.153 (inactive),-1.14 (inactive),-3.68,-0.0062
COCCCNC(=O)[C@@]1(Sc2ccc(C)cc2)CC(=O)N(Cc2cc(C(F)(F)F)cc(C(F)(F)F)c2)[C@@H]1c1ccc(CO)cc1,0.285,-0.515,0.584,1.35,1.42,0.967,0.895 (inactive),0.786,-0.422,-1.07 (inactive),-0.092,-0.138 (inactive),-0.538 (inactive),-0.669 (inactive),0.158 (inactive),-0.219 (inactive),0.0881 (inactive),0.231 (inactive),-0.368,-0.0571
CC(C)NC(=O)[C@@]1(C)c2ccccc2C(=O)N(C(C)C)[C@H]1c1ccc(CO)cc1,-0.619,0.545,-0.335,0.608,0.0593,0.313,-0.527 (inactive),0.713,1.32,-0.271 (inactive),-1.1,-0.106 (inactive),-0.822 (inactive),0.127 (inactive),0.972 (inactive),-0.553 (inactive),0.0378 (inactive),-0.611 (inactive),-0.43,0.0982
CCN(CC)c1ccc(N2CC=CC34O[C@@H]5/C=C\CCC(C)OC(=O)C5[C@H]3C(=O)N(CCO)[C@@H]4C2=O)cc1 (stereo not given in full),0.17,0.879,0.498,-0.379,-0.597,0.178,-0.905 (inactive),-0.22,1.83,-0.857 (inactive),-0.68,-0.958 (inactive),-0.742 (inactive),0.543 (inactive),-0.593 (inactive),-0.481 (inactive),-0.736 (inactive),-0.949 (inactive),-0.833,0.283
COc1c(C)cc(-c2cc3c(c(Cc4ccccc4)n2)[Si](C(C)C)(C(C)C)OC3)cc1C,-0.983,-1.44,0.269,-0.418,-0.0095,-1,-0.737 (inactive),0.0185,-0.00287,-0.124 (inactive),-0.683,1.06 (inactive),-0.533 (inactive),-0.0592 (inactive),0.055 (inactive),0.576 (inactive),-0.363 (inactive),-0.779 (inactive),-0.661,-0.138
C=CCC(OC(C)=O)[C@@H]1[C@@H](N(Cc2ccc(-c3ccccc3)cc2)C(=O)c2cccc3ccccc23)c2cc(OCCCO)ccc2N1C(=O)Cc1ccc2ccccc2c1 (stereo not given in full),-0.0841,-0.38,-0.0632,-0.211,-0.183,1.47,-1.43 (inactive),1.22,0.313,0.74 (inactive),0.0989,-0.456 (inactive),-0.144 (inactive),0.0505 (inactive),0.374 (inactive),-0.611 (inactive),0.326 (inactive),-0.299 (inactive),-0.187,0.18
CCOC(=O)C[C@H]1[C@H](OC(=O)Cc2ccc3c(c2)OCO3)[C@@H](NC(=O)Cc2ccc(OC)cc2)c2cc(OCCCO)ccc2N1C(=O)c1ccccc1,0.208,-0.0437,0.547,1.08,0.192,0.873,-1.1 (inactive),0.192,-0.606,-0.0709 (inactive),-0.174,-0.0578 (inactive),-0.727 (inactive),0.0225 (inactive),-0.218 (inactive),0.42 (inactive),-0.296 (inactive),0.386 (inactive),0.66,-0.406
O=C(O)[C@H](Cc1ccccc1)n1cc(-c2ccccn2)nn1,-0.529,0.039,-0.129,0.228,-0.608,0.237,1.56 (inactive),-0.166,-0.263,0.507 (inactive),0.535,-0.65 (inactive),0.365 (inactive),-0.435 (inactive),-0.476 (inactive),0.911 (inactive),-0.256 (inactive),0.23 (inactive),0.373,0.122
CN(C)C(=O)[C@]1(CCC(=O)OC(C)(C)C)N=C(c2ccc(OCCCO)cc2)O[C@@H]1c1ccccc1,1.13,-0.0645,0.41,0.387,-0.014,0.101,0.756 (inactive),-0.368,0.211,0.534 (inactive),-0.0109,-0.0261 (inactive),0.352 (inactive),-0.19 (inactive),0.248 (inactive),0.0653 (inactive),0.0325 (inactive),-0.384 (inactive),0.448,-0.0773
COc1ccc(NC(=O)O[C@H]2[C@H](OC(=O)Nc3ccc4c(c3)OCO4)[C@@H](OC(=O)Nc3ccc4c(c3)OCO4)[C@@H](OC)O[C@@H]2CO)cc1,-1.11,-0.0868,-1.67,-1.44,-0.7,0.818,0.533 (inactive),-0.628,-0.786,0.441 (inactive),-0.315,1.96 (inactive),-0.844 (inactive),-0.445 (inactive),2.33 (inactive),1.56 (inactive),1.13 (inactive),0.0559 (inactive),-0.85,-0.102
CCCCN1CC=CC23O[C@@H]4/C=C\CCC(C)OC(=O)C4[C@H]2C(=O)N(CCCCCCO)[C@@H]3C1=O (stereo not given in full),-0.0164,0.736,1.11,1.79,-0.273,0.375,0.145 (inactive),0.336,-0.563,0.254 (inactive),0.634,0.14 (inactive),0.234 (inactive),-0.524 (inactive),0.109 (inactive),0.432 (inactive),0.666 (inactive),0.544 (inactive),0.981,0.0081
Cc1ccc(S[C@]2(C(=O)NCc3ccccc3)CC(=O)N(C(C)C)[C@@H]2c2ccc(CO)cc2I)cc1,-0.897,0.152,-0.274,-2.35,-3.15,-0.0692,-0.371 (inactive),-0.592,-1.12,1.65 (inactive),0.059,-1.93 (inactive),-1.63 (inactive),-0.335 (inactive),-0.0807 (inactive),-0.964 (inactive),0.484 (inactive),0.329 (inactive),-2.35,-0.253
C[N+](C)(C)CCCC[C@@H]1NC(=O)[C@@H]2C[C@H](C(=O)O)[C@H](c3ccc(O)cc3)N2C1=O,-0.643,0.422,0.914,0.379,-0.0923,0.0942,-0.907 (inactive),-0.142,-0.454,-0.246 (inactive),-1.16,0.824 (inactive),0.18 (inactive),-11.6 (active),0.103 (inactive),0.0252 (inactive),0.233 (inactive),0.596 (inactive),-0.339,-0.199
CCOC(=O)C[C@H]1[C@H](OC(=O)c2ccc(-c3ccccc3)cc2)[C@@H](NC(=O)C2CCCCC2)c2cc(OCCCO)ccc2N1C(=O)c1ccccc1,-0.28,0.557,0.137,-0.412,-0.203,0.383,-0.983 (inactive),0.115,-0.101,-1.01 (inactive),-0.755,1.44 (inactive),-0.464 (inactive),0.141 (inactive),0.656 (inactive),0.925 (inactive),-0.406 (inactive),-0.566 (inactive),-0.95,0.0623

# Reference: PubChem BioAssay
